Screening data: PubChem BioAssay, National Center for Advancing Translational Sciences (NCATS)
D2 ag-1: agonists of human D2 dopamine receptor (beta-arrestin). DiscoveRx PathHunter D2 beta-arrestin, luminescence, 90 min; 100% = 57 uM dopamine signal. AID 624465. P14416. activation, % (concentration not given with the values). 360,000 tested, 0.084% active; in the data active = activation above about 40%; inconclusive = between about 15% and that limit
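DiscoveRx PathHunter D2 beta-arrestin cells (2,100/well) attached overnight, then compound-stimulated 90 min at 37 C in HBSS/10 mM HEPES/0.1% Tween-20 buffer; beta-galactosidase complementation read by luminescence after 1 h at ambient temperature. Dopamine 57 uM final (EC100) as control.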
D2 PAM-1: positive allosteric modulators of human D2 dopamine receptor. potentiation, % (concentration not given with the values). 360,000 tested, 0.23% active. DiscoveRx D2 beta-arrestin cells, luminescence, 90 min; 100% = 57 uM dopamine signal; in the data active = potentiation above about 50%; inconclusive = mostly about 30% to 49%
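D2 cells co-treated with compound plus 50 nM dopamine (EC20) for 90 min at 37 deg C to detect potentiation. Beta-arrestin recruitment was read as enzyme-fragment luminescence after 1 h at ambient temperature. Full response was set by 57 uM dopamine.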
D2 PAM-2: positive allosteric modulators of human D2 dopamine receptor | P14416 | HEK293 T-REx D2, calcium flux, EC20 dopamine potentiation | potentiation, % at 10 µM | 340,000 tested, 0.34% active | AID 485347;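 active = potentiation over 3 SD above the plate norm, cut at about 30% in these data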; also: 0% is about no effect
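Primary screen. Calcium kinetics in induced HEK293 T-REx D2 cells: compound pre-addition 180 s, EC20 dopamine, 180 s more.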
D2 ag-2: agonists of human D2 dopamine receptor; 340,000 tested, 0.53% active; activation, % at 2 µM; HEK293 T-REx D2 cells, calcium flux agonist mode; P14416;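 active = activation over 3 SD above normal in the single-dose calcium agonist read, cut at about 30% in these data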; also: 0% is about no effect
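HEK293 Trex D2 cells, tetracycline-induced, o/n 30 C 5% CO2; no-wash Ca dye, RT 30–90 min; 10-cycle baseline, 23 nl cpd added, kinetic Ca read 180 s; agonist hits = positive Ca response.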
B2AR arrestin: beta2AR (human) beta-arrestin recruitment activity; P07550; beta-arrestin recruitment to beta2AR, cell-based reporter; Potency, µM (top dose mostly 46.1 µM), without a hit: at the top dose activation, hits mostly activators; 330,000 tested, 0.02% active; AID 492947;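 also: potency is read from the fitted curve at half-maximal effect; 0% = DMSO controls and full agonism = EC100 isoproterenol or metaproterenol; nearly all actives have a fitted effect of over 65% in size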
Target sequence (P07550 whole entry, looked up): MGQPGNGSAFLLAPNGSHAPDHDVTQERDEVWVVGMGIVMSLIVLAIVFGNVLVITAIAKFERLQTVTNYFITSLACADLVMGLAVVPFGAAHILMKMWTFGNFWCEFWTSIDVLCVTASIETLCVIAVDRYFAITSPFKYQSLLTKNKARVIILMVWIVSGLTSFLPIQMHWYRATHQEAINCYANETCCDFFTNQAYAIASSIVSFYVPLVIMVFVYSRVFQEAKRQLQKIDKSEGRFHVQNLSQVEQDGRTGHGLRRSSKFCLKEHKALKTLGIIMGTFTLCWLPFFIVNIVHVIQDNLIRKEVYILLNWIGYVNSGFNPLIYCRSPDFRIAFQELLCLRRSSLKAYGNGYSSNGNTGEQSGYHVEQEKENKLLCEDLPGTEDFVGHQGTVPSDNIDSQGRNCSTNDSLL
D2 antagonist: antagonists of human D2 dopamine receptor | HEK293 TREx D2 cells, calcium flux, dopamine EC80 | P14416 | AID 485344 | inhibition, % at 10 µM | 340,000 tested, 2% active; in the data active = inhibition above about 30%; inactive = below that, where a call was filed; also: 0% is about no effect
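Compounds are added to dye-loaded, induced HEK293 T-REx cells coupled to calcium release via D2; after a 3 min kinetic read an EC80 dopamine stimulus is given and fluorescence is recorded for 3 more min.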
D3 ag: confirmation of human D3 dopamine receptor agonists, beta-arrestin. shares compounds with D2 ag-2. DiscoveRx D3 beta-arrestin cells, luminescence, 90 min. Potency, µM (doses to about 76.9 µM), without a hit: at the top dose activation, actives largely listed as activators. 2,300 tested, 4% active. AID 720506;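 also: potency is read from the fitted curve at half-maximal effect; 100% = dopamine control response; nearly all actives have a fitted effect of over 70% in size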
D2 ag-3: activates human D2 dopamine receptor in D3 counterscreen. DiscoveRx PathHunter D2 beta-arrestin, luminescence, 90 min; response scale: percent relative to full dopamine signal. 2,300 tested, 5.9% active. AID 720507. shares compounds with D2 ag-2. Potency, µM (series often up to 76.9 µM), without a hit: at the top dose activation, usual class: activators; also: potency is read from the fitted curve at half-maximal effect; % of control where 0% means no effect; nearly all actives have a fitted effect of over 70% in size
Numbers without * were called inactive. A selection: hits, their analogues and other compounds. The true share with any hit is near 2.4%. Unless noted, calls follow the shape of the dose curve; as a rule, active = well fitted activation curve with a large enough effect; inconclusive = small, poorly fitted or top-dose-only effect; inactive = flat fitted curve, though single readings scatter.

For COc1ccccc1-n1c(-c2ccccc2)nc2ccccc2c1=O the results were D2 ag-1 -4, D2 PAM-1 -18, D2 PAM-2 -1, D2 ag-2 0, B2AR arrestin -1% and D2 antagonist 40*.
CC1CCC2C(C)C(=O)OC3OC4(C)CCC1C32OO4 (configuration not stated) was read as D2 ag-1 inconclusive, D2 PAM-1 62*, D2 PAM-2 13, D2 ag-2 0, B2AR arrestin -1% and D2 antagonist -3.
CN1C[C@H](CO)C[C@@H]2c3cccc4[nH]cc(c34)C[C@H]21 was read as D2 ag-1 inconclusive, D2 PAM-1 53*, D2 PAM-2 -33, D2 ag-2 84*, B2AR arrestin -1%, D2 antagonist 96*, D3 ag inconclusive and D2 ag-3 inconclusive.
`O=C(CN1CC=C(c2ccccc2)CC1)NC(=O)NCc1ccco1` gave D2 ag-1 6, D2 PAM-1 -9, D2 PAM-2 -17, D2 ag-2 54*, B2AR arrestin 0%, D2 antagonist 40*, D3 ag 13% and D2 ag-3 14%.
CCN(CC)C(=O)N[C@H]1C[C@@H]2c3cccc4[nH]cc(c34)C[C@H]2N(C)C1 was read as D2 ag-1 inconclusive, D2 PAM-1 13, D2 PAM-2 -28, D2 ag-2 83*, B2AR arrestin -1%, D2 antagonist 83*, D3 ag inconclusive and D2 ag-3 0.002µM*.
For COc1ccc(C2CC(=O)Oc3c2c(=O)oc2ccccc32)c(OC)c1OC (configuration not stated) the results were D2 PAM-2 9 and D2 ag-2 -2.
Cn1c(=O)oc2cc(S(=O)(=O)NCCN3CCN(c4ccccc4)CC3)ccc21 was read as D2 ag-1 -2, D2 PAM-1 -14, D2 PAM-2 -17, D2 ag-2 71*, B2AR arrestin 0%, D2 antagonist 65*, D3 ag 24% and D2 ag-3 inconclusive.
`COC(=O)C1=C(c2ccc(-c3ccccc3)c(F)c2)C[C@@H]2CC[C@H]1N2C(=O)NCC1CC1` gave D2 ag-1 2, D2 PAM-1 -85, D2 PAM-2 -10, D2 ag-2 1, B2AR arrestin 10% and D2 antagonist -16.
`COc1ccc(C2=CC(c3ccc4c(c3)OCO4)c3c(c4ccccc4oc3=O)O2)cc1OC` (configuration not stated) gave D2 ag-1 13 and D2 PAM-1 -11.
For Cc1ccc(-n2c(O)c(C=N)c(=O)n(-c3ccc(C)cc3)c2=O)cc1 the results were D2 ag-1 1, D2 PAM-1 -8, D2 PAM-2 -1, D2 ag-2 1, B2AR arrestin -1% and D2 antagonist -4.
For COC(=O)C1=C(c2cccc(OCc3ccccc3)c2)C[C@@H]2CC[C@H]1N2C(=O)NCc1cc(C)oc1C(F)(F)F the results were D2 ag-1 -2, D2 PAM-1 -6, D2 PAM-2 6, D2 ag-2 1, B2AR arrestin 0% and D2 antagonist 5.
`CSCCC(N=Cc1c(O)n(-c2ccc(Cl)cc2)c(=O)[nH]c1=O)C(=O)OC(C)(C)C` (configuration not stated) gave D2 ag-1 -1, D2 PAM-1 -4, D2 PAM-2 2, D2 ag-2 -1, B2AR arrestin 0% and D2 antagonist -16.
CCN1CC=C(c2c[nH]c3ccccc23)CC1 was read as D2 ag-1 -3, D2 PAM-1 -38, D2 PAM-2 -21, D2 ag-2 0, B2AR arrestin -1% and D2 antagonist 83*.
For Cn1c(O)c(/C=N/c2ccccn2)c(=O)n(C)c1=O the results were D2 ag-1 -2, D2 PAM-1 2, D2 PAM-2 11, D2 ag-2 1, B2AR arrestin 0% and D2 antagonist -14.
O=C(C(=O)N1CCOCC1)c1cn(Cc2c(F)cccc2Cl)c2ccccc12 was read as D2 ag-1 3, D2 PAM-1 -12, D2 PAM-2 -12, D2 ag-2 0, B2AR arrestin 0% and D2 antagonist 7.
For CCOC(=O)c1c(N)n(CCCOC(=O)c2ccco2)c2nc3ccccc3nc12 the results were D2 ag-1 inconclusive, D2 PAM-1 86*, D2 PAM-2 9, D2 ag-2 2, B2AR arrestin 0% and D2 antagonist 14.
Screening CC(=O)O[C@H]1[C@H]2O[C@]23[C@@H]2CC[C@]4(O)C[C@@H](O)CC[C@]4(C)C2CC[C@]3(C)[C@H]1c1ccc(=O)oc1 (some centres not stated) returned D2 ag-1 0, D2 PAM-1 5, D2 PAM-2 -6, D2 ag-2 1, B2AR arrestin 0%, D2 antagonist -7, D3 ag -4% and D2 ag-3 -4%.
CC1CCC2[C@@H](C)C(=O)OC3O[C@]4(C)CCC1C32OO4 (some centres not stated) was read as D2 ag-1 inconclusive and D2 PAM-1 53*.
CCC(CO)NC(=O)C1C=C2c3cccc4[nH]cc(c34)CC2N(C)C1 (configuration not stated) was read as D2 ag-1 114*, D2 PAM-1 inconclusive, D2 PAM-2 -19, D2 ag-2 84*, B2AR arrestin 0%, D2 antagonist 81*, D3 ag 2.8µM* and D2 ag-3 7.1µM*.
O=[N+]([O-])c1cccc2c([N+](=O)[O-])cccc12 was read as D2 ag-1 2, D2 PAM-1 2, D2 PAM-2 -4, D2 ag-2 -1, B2AR arrestin 0%, D2 antagonist 5, D3 ag 3% and D2 ag-3 1%.
`O=c1[nH]c2ccccc2n1C1CCN(CCCC(c2ccc(F)cc2)c2ccc(F)cc2)CC1` gave D2 ag-1 1, D2 PAM-1 -29, D2 PAM-2 -29, D2 ag-2 2, B2AR arrestin -1% and D2 antagonist 87*.
Screening CCCCn1c(O)c(C(C)=NCCc2c[nH]c3ccccc23)c(=O)[nH]c1=O returned D2 ag-1 0, D2 PAM-1 -2, D2 PAM-2 3, D2 ag-2 3, B2AR arrestin -1% and D2 antagonist -2.
CN1CCN(Cc2ccc(Br)s2)CC1 was read as D2 ag-1 3, D2 PAM-1 -24, D2 PAM-2 -22, D2 ag-2 -1, B2AR arrestin 0% and D2 antagonist 13.
`Cc1[nH]c2ccccc2c1C(=O)CN1CC=C(c2ccccc2)CC1` gave D2 ag-1 -3, D2 PAM-1 -8, D2 PAM-2 -28, D2 ag-2 3, B2AR arrestin -1% and D2 antagonist 10.
